The source of these data is PubChem BioAssay (Tox21).

SMILES strings stand for the structures. Unmarked numbers belong to inactive results. Inconclusive results are not listed. A call without a number means that no potency is given here. Active and inactive are the calls of the source. Calls come from the whole dose curve; as a rule, active = well fitted curve in the direction sought with a large enough effect in the repeat runs; inconclusive = weak or mixed curves; inactive = no such curve, though single readings can be large; an effect the other way counts as inactive or inconclusive.

One assay in a line: Caspase-3/7 induction in CHO-K1 cells by small molecules, qHTS assay (AID 1346980). Note: nearly all actives have a fitted effect of over 15% in size. The conditions noted are these: CHO-K1 caspase-3/7 induction, Caspase-Glo luminescence, 17 h; series mostly up to 92.4 µM. In a few lines: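 Wild-type cells were seeded at 1,500 per well and settled 5 hr at 37 C, 5% CO2, then exposed to DMSO-dissolved compounds for 17 hr. Caspase-Glo 3/7 reagent was added, and luminescence was read after 30min at room temperature.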
In general terms: In qHTS, concentration-response curves come from the screen itself.
Consider `CO[Si](CCCCl)(OC)OC`, for which the compound was classed as inactive.

As to `CCCCC(CC)COC(=O)c1ccccc1` (configuration not stated), the call was inactive.

`COc1ccc(N=Nc2cc(C)c(N=Nc3ccc(S(=O)(=O)O)cc3)cc2OC)cc1`: the compound was called inactive.

As to `Cc1ccc2c(c1)c1c3n2CCNC3CCC1` (configuration not stated), the result was inactive.

On to `C1=C\CC/C=C\CC/1`, for which the call was inactive.

Regarding `CCCCCN(CCCOC)C(=O)C(CCC(=O)O)NC(=O)c1ccc(Cl)c(Cl)c1` (configuration not stated), the call was inactive.

Take `CC(=O)/C=C/c1ccco1`: the compound was called inactive.

As to `Nc1c(NC/C=C\COc2cc(CN3CCCCC3)ccn2)c(=O)c1=O`, the caspase-3/7 activation is -0.585% [at 19 µM].

As to `Cc1nc(C)nc(N2C[C@@H](C)N(c3ccnc([C@@H](C)O)n3)[C@@H](C)C2)n1`, the compound was classed as inactive.

For `SCCSCCS`, the outcome was inactive.

`CCCCCCCCOC(C)=O`: the call was inactive.

In the case of `COCCOCCOCCOC`, the compound was called inactive.

Consider `O=C(O)c1c(Cl)ccc(Cl)c1Cl`, for which the outcome was inactive.

Take `Cc1ccc(C(=O)C(=O)O)cc1C`: the compound was called inactive.

With `CCCCCCCCCOCC1CO1` (configuration not stated), the outcome was inactive.

`O=c1[nH]c(=O)c2[nH]c(=O)[nH]c2[nH]1`: the caspase-3/7 activation was -0.0479% [at 8.39 µM].

For the compound `O=C1NC2NC(=O)NC2N1` (configuration not stated), the outcome was inactive.

For `CCN(Cc1cccc(S(=O)(=O)O)c1)c1ccccc1`, the result was inactive.

Turning to `CCC(C)(C)C1CCC(=O)CC1`, the result was inactive.

As for `CCCCCC1Nc2cc(C(F)(F)F)c(S(N)(=O)=O)cc2S(=O)(=O)N1` (configuration not stated), the call was inactive.

On to `O=c1[nH]c(=O)c2ccccc2o1`, for which the compound was called inactive.

As for `CC(=O)OC(C)c1ccccc1` (configuration not stated), the compound was called inactive.

As to `Cc1ccc(S(=O)(=O)NC(=O)NC2CCCCCCC2)cc1`, the compound was called inactive.

Consider `O=S1(=O)CCCC1`, for which the call was inactive.

For `CCCOCCOCCOCCO`, the call was inactive.

On to `CC(C)CCCC(C)CC=O` (configuration not stated), for which the call was inactive.

With `NCCc1ccn[nH]1`, the compound was classed as inactive.

In the case of `Nc1ccc(S(=O)(=O)Nc2ccccn2)cc1`, the call was inactive.

On to `NS(=O)(=O)c1ccc(Cl)c(S(N)(=O)=O)c1`, for which the outcome was inactive.

For `CC(C)C(=O)Nc1cccc(C(F)(F)F)c1`, the compound was called inactive.

Regarding `OC(CCN1CCCCC1)(c1ccccc1)c1ccccc1`, the result was inactive.

The next assay is described as follows: Caspase-3/7 induction in HepG2 cells by small molecules, qHTS cell viability counter screen (AID 1346981). Note: nearly all actives have a fitted effect of over 30% in size. Note: potency is the fitted concentration of half-maximal effect. As to conditions: CellTiter-Fluor fluorescence, 17 h; series mostly up to 92.4 µM. The method in brief:
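Wild-type HepG2 cells (2,000/well) were allowed to settle for 5 hr at 37 C, 5% CO2, then dosed with compounds in DMSO by pin transfer. After 16 hr at 37 C, CellTiter-Fluor was added and fluorescence read 1 hr later.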
For the compound `CO[Si](CCCCl)(OC)OC`, the Potency result was “inactive”.

With `c1ccccc1`, the Potency result was “inactive”.

Turning to `CCCCC(CC)COC(=O)c1ccccc1` (configuration not stated), the Potency result is “inactive”.

On to `COc1ccc(N=Nc2cc(C)c(N=Nc3ccc(S(=O)(=O)O)cc3)cc2OC)cc1`, for which the Potency is 30.6 µM (active).

For the compound `CCCCCCCCCCCCC1CO1` (configuration not stated), the Potency result was “inactive”.

`CC(=O)Nc1ncc([N+](=O)[O-])s1`: the Potency entry is “inactive”.

Take `C1=C\CC/C=C\CC/1`: the Potency entry was “inactive”.

As for `CCCCCN(CCCOC)C(=O)C(CCC(=O)O)NC(=O)c1ccc(Cl)c(Cl)c1` (configuration not stated), the Potency entry was “inactive”.

Regarding `CC(=O)/C=C/c1ccco1`, the Potency result is “inactive”.

Consider `C=CCOCC(O)CCl` (configuration not stated), for which the Potency entry was “inactive”.

On to `Cc1nc(C)nc(N2C[C@@H](C)N(c3ccnc([C@@H](C)O)n3)[C@@H](C)C2)n1`, for which the Potency entry is “inactive”.

As to `SCCSCCS`, the Potency entry is “inactive”.

With `CCCCCCCCOC(C)=O`, the Potency entry was “inactive”.

Take `COCCOCCOCCOC`: the Potency result is “inactive”.

With `O=C(O)c1c(Cl)ccc(Cl)c1Cl`, the Potency entry was “inactive”.

Take `CC1=NN(c2ccc(S(=O)(=O)O)cc2)C(=O)C1N=Nc1ccccc1` (configuration not stated): the Potency was 61.1 µM (active).

For the compound `Cc1ccc(C(=O)C(=O)O)cc1C`, the Potency result is “inactive”.

Regarding `CCCCCCCCCOCC1CO1` (configuration not stated), the Potency result is “inactive”.

`O=c1[nH]c(=O)c2[nH]c(=O)[nH]c2[nH]1`: the activity change, negative = cytotoxicity was 2.67% [at 8.39 µM].

Consider `O=C1NC2NC(=O)NC2N1` (configuration not stated), for which the Potency result is “inactive”.

Take `CCN(Cc1cccc(S(=O)(=O)O)c1)c1ccccc1`: the Potency entry is “inactive”.

On to `CCC(C)(C)C1CCC(=O)CC1`, for which the Potency entry was “inactive”.

With `CCCCCC1Nc2cc(C(F)(F)F)c(S(N)(=O)=O)cc2S(=O)(=O)N1` (configuration not stated), the Potency entry was “inactive”.

For the compound `CCCCC(=O)N(C)C`, the Potency result was “inactive”.

As for `O=c1[nH]c(=O)c2ccccc2o1`, the Potency entry is “inactive”.

Regarding `CC(=O)OC(C)c1ccccc1` (configuration not stated), the Potency result was “inactive”.

With `Cc1ccc(S(=O)(=O)NC(=O)NC2CCCCCCC2)cc1`, the Potency entry is “inactive”.

Turning to `O=S1(=O)CCCC1`, the Potency result was “inactive”.

As for `CCCOCCOCCOCCO`, the Potency entry is “inactive”.

As for `CC(C)CCCC(C)CC=O` (configuration not stated), the Potency entry was “inactive”.

As to `NCCc1ccn[nH]1`, the Potency entry was “inactive”.

As to `CC(Cl)COP(=O)(OCC(C)Cl)OCC(C)Cl` (configuration not stated), the Potency result was “inactive”.

Regarding `Nc1ccc(S(=O)(=O)Nc2ccccn2)cc1`, the Potency result was “inactive”.

On to `NS(=O)(=O)c1ccc(Cl)c(S(N)(=O)=O)c1`, for which the Potency result was “inactive”.

With `CC(C)C(=O)Nc1cccc(C(F)(F)F)c1`, the Potency entry was “inactive”.

With `OC(CCN1CCCCC1)(c1ccccc1)c1ccccc1`, the Potency result is “inactive”.
